# Measured values from PubChem BioAssay (NCATS).
# Results filed as inconclusive are left out. A call without a number means that no potency is given here. Active and inactive are the calls of the source. Unless noted, calls follow the shape of the dose curve; as a rule, active = well fitted curve in the direction sought with a large enough effect; inconclusive = small, poorly fitted or top-dose-only effect, or another doubt; inactive = no such curve, though single readings can be large; an effect the other way counts as inactive or inconclusive.
# Columns and labels:
# [1] = target: Mitogen-activated protein kinase 10 (Mus musculus) (UniProt Q61831); experiment: JNK3 AlphaScreen Assay (AID 530; active = well fitted curve in either direction with a large enough effect, not every such curve was filed as active;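 also: kinase came from lysate of stimulated human HepG2 cells; signal reports phosphorylation of biotinylated GST-cJun 1-79 at Ser73 with 10 µM ATP; series mostly up to about 57 µM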)
# Outline: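 HepG2 lysate (IL-1b/TNFa pre-activated) + biotin-GST-cJun 1-79 + anti-pSer73 cJun; cpd titration, 15 min RT; ATP 10 uM start; Tris pH 7.6, MgCl2, DTT, vanadate; beads in EDTA buffer; AlphaScreen.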
# [2] = target: Cytochrome P450 3A4 (Homo sapiens) (UniProt P08684); experiment: qHTS Assay for Inhibitors and Substrates of Cytochrome P450 3A4 (AID 884); also: potency is read from the fitted curve at half-maximal effect; nearly all actives have a fitted effect of over 50% in size
# Cytochrome P450 3A4 (Homo sapiens), sequence (P08684 whole entry, looked up): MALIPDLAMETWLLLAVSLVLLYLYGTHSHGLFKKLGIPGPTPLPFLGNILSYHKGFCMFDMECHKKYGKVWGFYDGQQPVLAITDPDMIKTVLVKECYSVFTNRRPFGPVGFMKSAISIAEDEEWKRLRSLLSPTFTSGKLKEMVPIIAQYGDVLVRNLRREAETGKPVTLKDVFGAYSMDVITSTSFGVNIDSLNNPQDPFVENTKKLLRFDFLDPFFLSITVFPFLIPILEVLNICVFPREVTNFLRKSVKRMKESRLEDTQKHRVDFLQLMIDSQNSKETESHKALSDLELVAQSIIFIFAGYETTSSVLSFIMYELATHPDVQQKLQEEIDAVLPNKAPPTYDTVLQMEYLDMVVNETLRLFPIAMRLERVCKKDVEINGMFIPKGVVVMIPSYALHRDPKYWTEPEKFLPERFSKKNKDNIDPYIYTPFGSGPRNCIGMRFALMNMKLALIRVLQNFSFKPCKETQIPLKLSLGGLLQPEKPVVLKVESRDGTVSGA
# Outline: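 Luminescent readout of luciferin produced by CYP3A4 (20 nM) dealkylation of Luciferin-PPXE, 25 uM (its KM). NADPH-driven reaction ran 60 min at RT after 10 min compound preincubation; data scaled to 57 uM ketoconazole as 100% inhibition.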
# [3] = target: Cytochrome P450 3A4 (Homo sapiens) (UniProt P08684); experiment: qHTS Assay for Activators of Cytochrome P450 3A4 (AID 885); also: nearly all actives have a fitted effect of over 65% in size
# Outline: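 Human CYP3A4 dealkylates Luciferin-PPXE to luciferin, which luciferase detection converts to light. Substrate was at its KM (25uM), buffer 200mM KPO4, reaction 60 min at RT.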
SMILES,outcome [1],Potency [2],Potency [3]
Cc1cc(CNC(=O)C(C)Cc2ccccc2)nn1C (configuration not stated),inactive,10 µM (active),inactive
COC(=O)c1ccc(C(NC(=O)OCc2ccccc2)/C(=C/[C@@H](C)C(=O)N[C@@H](CO)Cc2ccccc2)c2cccnc2)cc1 (some centres not stated),inactive,1 µM (active),inactive
COC(=O)c1ccc(C(NC(=O)OCc2ccccc2)/C(F)=C/[C@@H](C)C(=O)NCc2cc(C)on2)cc1 (some centres not stated),inactive,2.51 µM (active),inactive
COC(=O)c1ccc(C(/C=C/[C@@H](C)C(=O)N(C)Cc2ccccc2)NC(=O)OCc2ccccc2)cc1 (some centres not stated),inactive,1.58 µM (active),inactive
CCCCNC(=O)C(c1ccc(OCC(=O)OC)c(C(=O)OC)c1)N(CCc1ccccc1)C(=O)CCCCCN1C(=O)NC(c2ccc(-c3ccccc3)cc2)C(C(=O)OCc2ccccc2)=C1C (configuration not stated),inactive,5.01 µM (active),inactive
COC(=O)c1ccc(C(NC(=O)OCc2ccccc2)/C(C)=C/[C@@H](C)C(=O)N2CCN(C)CC2)cc1 (some centres not stated),inactive,1.26 µM (active),inactive
CCCCCCN(C(=O)CCCCCN1C(=O)NC(c2ccc(C(C)(C)C)cc2)C(C(=O)OCc2ccccc2)=C1C)C(C(=O)NCCCC)c1ccc(OCC(=O)OC)c(C(=O)OC)c1 (configuration not stated),inactive,1.26 µM (active),inactive
COC(=O)c1ccc(C(NC(=O)OCc2ccccc2)/C(=C/[C@@H](C)C(=O)NCc2ccncc2)c2cccnc2)cc1 (some centres not stated),inactive,1.26 µM (active),inactive
CCCCCCN(C(=O)CCCCCN1C(=O)NC(c2ccc(C(F)(F)F)cc2)C(C(=O)OCc2ccccc2)=C1C)C(C(=O)NCCCC)c1ccc(OCC(=O)OC)c(C(=O)OC)c1 (configuration not stated),inactive,3.98 µM (active),inactive
COC(=O)c1ccc(C(NC(=O)OCc2ccccc2)/C(=C/[C@@H](C)C(=O)NC2CCCCC2)c2cccnc2)cc1 (some centres not stated),inactive,1.26 µM (active),inactive
COC(=O)c1ccc(C(NC(=O)OCc2ccccc2)/C(I)=C/[C@@H](C)C(=O)NCc2ccc(OC)c(O)c2)cc1 (some centres not stated),inactive,3.16 µM (active),inactive
COC(=O)c1ccc(C(/C=C/[C@@H](C)C(=O)N[C@H](C)CO)NC(=O)OCc2ccccc2)cc1 (some centres not stated),inactive,15.8 µM (active),inactive
CC(C)CC1(C(=O)NCCc2c[nH]c3ccccc23)C=CCN1C(=O)c1ccccc1 (configuration not stated),inactive,3.16 µM (active),inactive
C[C@]1(C(=O)NCCN2CCOCC2)C=C[C@@H](Cc2ccccc2)N1C(=O)c1ccccc1,inactive,7.94 µM (active),inactive
COC(=O)c1ccc(C(NC(=O)OCc2ccccc2)/C(F)=C/[C@@H](C)C(=O)NCCO)cc1 (some centres not stated),inactive,15.8 µM (active),inactive
CN(C)C(=O)[C@]1(C)C[C@H]1[C@H](NC(=O)CNC(=O)[C@@H]1CCCN1C(=O)[C@]1(C)C[C@H]1[C@H](NC(=O)OCc1ccccc1)c1ccccc1)c1ccccc1,inactive,0.398 µM (active),inactive
CN(C)c1ccc(CNC(=O)C2(C)C=CCN2C(=O)c2ccccc2)cc1 (configuration not stated),inactive,10 µM (active),inactive
COC(=O)c1ccc(C(/C=C/[C@@H](C)C(=O)NCCc2c[nH]c3ccccc23)NC(=O)OCc2ccccc2)cc1 (some centres not stated),inactive,3.16 µM (active),inactive
COC(=O)c1ccc(C(NC(=O)OCc2ccccc2)/C(F)=C/[C@@H](C)C(=O)NCc2ccc(-c3ccccc3)cc2)cc1 (some centres not stated),inactive,3.98 µM (active),inactive
CC1=C(C(=O)OCc2ccccc2)C(c2ccccc2-c2ccccc2)NC(=O)N1CCCCCC(=O)O (configuration not stated),inactive,10 µM (active),inactive
CCCCCCN(C(=O)CCCCCN1C(=O)NC(c2ccc(-c3ccccc3)cc2)C(C(=O)OCc2ccccc2)=C1C)C(C(=O)NCCCC)c1ccc(O)c(C(=O)OC)c1 (configuration not stated),inactive,10 µM (active),inactive
COC(=O)c1ccc(C(NC(=O)OCc2ccccc2)/C(=C/[C@@H](C)C(=O)NCc2ccc(OC)c(O)c2)c2cccnc2)cc1 (some centres not stated),inactive,2.51 µM (active),inactive
C[C@@H]1C=C[C@](Cc2ccccc2)(C(=O)NCCc2c[nH]c3ccccc23)N1C(=O)c1ccccc1,inactive,2.51 µM (active),inactive
COC(=O)c1ccc(C(NC(=O)OCc2ccccc2)/C(C)=C/[C@@H](C)C(=O)NCc2nc3ccccc3s2)cc1 (some centres not stated),inactive,3.98 µM (active),inactive
